Source: PubChem
HT1080 IDH1KD tx: toxicity to HT-1080 IDH1 knockdown cells (counter line) | HT-1080 IDH1 knockdown viability, ATP luminescence, 48 h | AID 686971 | Potency, µM (doses to about 46.1 µM), for inactives: top-dose activity, negative = toxicity, usual class: cytotoxic | 2% of 360,000 active;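 note: potency is the fitted concentration of half-maximal effect; 0% = DMSO wells and -100% = cell-free medium wells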
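Cytotoxicity counter-line: IDH1KD HT-1080, 48 h, CellTiter-Glo. Curves classed by r2, magnitude and activity.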
DT40 TDP1 no CPT: qHTS for Inhibitors of human tyrosyl-DNA phosphodiesterase 1 (TDP1): qHTS in cells in absence of CPT; DT40 Tdp1-/- hTDP1 cells, no CPT, ATP luminescence, 48 h; Potency, µM (titrated, usually from 46.2 µM), for inactives: at the top dose activity change, negative = growth inhibition, usual class: inhibitors; 15% of 420,000 active; note: potency is the fitted concentration of half-maximal effect; nearly all actives have a fitted effect of over 55% in size
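Compound effects on proliferation are scored in DT40 Tdp1-/-;hTDP1 cells in the absence of CPT. ATP levels (CellTiter-Glo luminescence) are recorded after a ≥48 hr, 37 °C incubation.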
TDP1 cell CPT: growth inhibition of DT40 Tdp1-/-;hTDP1 cells with camptothecin (screen for TDP1 inhibitors) | AID 686979 | chicken DT40 Tdp1-/-;hTDP1 cells + 20 nM CPT, ATP luminescence, 48 h | 12% of 420,000 active | Potency, µM (series often up to 46.2 µM), for the others: at the highest dose activity change, negative = growth inhibition, hits mostly inhibitors; note: potency is the fitted concentration of half-maximal effect; nearly all actives have a fitted effect of over 55% in size
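Chicken DT40 Tdp1-/- cells stably complemented with human TDP1 were seeded at 400 cells/well in medium containing 20 nM camptothecin, exposed to pin-transferred compounds, and grown at 37 °C for at least 48 hr. Viability was read as ATP luminescence.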
IL1B secr inh: inflammasome signaling inhibition, IL-1 beta readout; 4.7% of 360,000 active; activity change, % at 57.5 µM; AID 743279; THP-1 LPS/ATP IL-1B secretion, AlphaLISA, 16 h; stronger effect = lower value; in the data active = activity change below about -50%; inconclusive = mostly about -30% to -49%
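Secreted IL-1B measured by AlphaLISA bead assay after 16 h compound exposure of THP-1 cells; compounds (final up to 57.5 uM) added 1 h before LPS (250 ng/mL) and ATP (1.25 mM) stimulation; lower signal means less secretion.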
HT1080-NT tox: kills 2HG-producing HT-1080-NT fibrosarcoma cells; HT-1080-NT fibrosarcoma viability, CellTiter-Glo ATP luminescence, 48 h; Potency, µM (doses to about 46.1 µM), without a hit: top-dose activity, negative = less viability, most hits filed as cytotoxic; 1.6% of 360,000 active; AID 686970;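 note: NT is the 2HG producing partner of a matched IDH1 knockdown line; potency is the fitted concentration of half-maximal effect; 0% = DMSO-treated cells and -100% = media-only wells without cells; nearly all actives have a fitted effect of over 55% in size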
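Viability by CellTiter-Glo luminescence after 48 h compound exposure at 37C of HT-1080-NT cells (750/well, RPMI, 5% FBS). % activity scaled between DMSO wells and medium-only wells, then curve-fitted and categorized by curve class.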
* hit, by the source's call; ! = not active in a repeat. Compounds with a hit are over-represented: about 19% of the library has one in this group of screens. Unless noted, calls come from the whole dose curve; as a rule, active = well fitted curve in the direction sought with a large enough effect; inconclusive = small, poorly fitted or top-dose-only effect, or another doubt; inactive = no such curve, though single readings can be large; an effect the other way counts as inactive or inconclusive. Unless noted, % is set by controls: 0 for no effect and ±100 for the full control effect.

For Cc1oc2ncn(C)c(=O)c2c1C(=O)N1CCN(c2ccc(Cl)cc2)CC1 the results were DT40 TDP1 no CPT 3% and TDP1 cell CPT 5%.
For CC(CNC(=O)CC[C@H]1O[C@@H](n2ccc(=O)[nH]c2=O)[C@H](O)[C@@H]1O)c1ccccc1 (some centres undefined) the results were HT1080 IDH1KD tx 16%, DT40 TDP1 no CPT 8%, TDP1 cell CPT 2%, IL1B secr inh 30 and HT1080-NT tox 15%.
For O=C(CCC1N=C2c3ccccc3N=C(SCc3cccc(F)c3)N2C1=O)NCc1ccc(F)cc1 (centres undefined) the results were DT40 TDP1 no CPT 18µM* and TDP1 cell CPT inconclusive.
For O=C(CN1CCN(S(=O)(=O)c2ccc(F)cc2)CC1)Nc1cc(C(F)(F)F)ccc1Cl the results were HT1080 IDH1KD tx -5%, DT40 TDP1 no CPT inconclusive, TDP1 cell CPT 21µM*, IL1B secr inh -18 and HT1080-NT tox -3%.
CCOC(=O)c1cnc2ccc(OCC)cc2c1N1CCN(C)CC1 was read as HT1080 IDH1KD tx -4%, DT40 TDP1 no CPT inconclusive, TDP1 cell CPT inconclusive, IL1B secr inh inconclusive and HT1080-NT tox -4%.
For CN(C)CCNc1ncnc2c1ncn2[C@H]1CN(Cc2ccco2)C[C@@H](CO)O1 the results were HT1080 IDH1KD tx 0%, DT40 TDP1 no CPT -13%, TDP1 cell CPT -21%, IL1B secr inh 15 and HT1080-NT tox 24%.
For Cc1ccc(C)c(N2CCN(CCCc3ccccc3)CC2)c1 the results were HT1080 IDH1KD tx 0%, DT40 TDP1 no CPT inconclusive, TDP1 cell CPT 21µM*, IL1B secr inh 25 and HT1080-NT tox -2%.
`O=C(Nc1ccc(F)cc1)c1cccnc1Oc1ccccc1` gave HT1080 IDH1KD tx 4%, DT40 TDP1 no CPT 5%, TDP1 cell CPT 0%, IL1B secr inh -12 and HT1080-NT tox 3%.
`CC(C)c1nn2c(=O)cc(COC(=O)c3ccccc3NC(=O)c3cccs3)nc2s1` gave DT40 TDP1 no CPT 7.3µM* and TDP1 cell CPT 7.3µM*.
`O=C(CCS(=O)(=O)c1ccc(Cl)cc1)N1CCN(c2ccccc2F)CC1` gave HT1080 IDH1KD tx 6%, DT40 TDP1 no CPT -18%, TDP1 cell CPT -28%, IL1B secr inh 41 and HT1080-NT tox 12%.
Nc1nc(Cl)cc(-c2ccccc2)n1 was read as HT1080 IDH1KD tx 0%, DT40 TDP1 no CPT -15%, TDP1 cell CPT 3%, IL1B secr inh -50* and HT1080-NT tox 2%.
CC(=O)[C@H]1CC[C@H]2[C@@H]3C=CC4=CC(=O)CC[C@@]4(C)[C@@H]3CC[C@]12C was read as HT1080 IDH1KD tx 3%, DT40 TDP1 no CPT 13µM*, TDP1 cell CPT 15µM*!, IL1B secr inh 3 and HT1080-NT tox 18%.
COc1cc(C2=CN(Cc3ccccc3)CCC2=O)cc(OC)c1OC was read as HT1080 IDH1KD tx 12%, DT40 TDP1 no CPT -18%, TDP1 cell CPT -28%, IL1B secr inh -1 and HT1080-NT tox 15%.
For COC(=O)c1c(NC(=S)Nc2ccc(F)cc2[N+](=O)[O-])sc2c1CCCCC2 the results were HT1080 IDH1KD tx 11%, DT40 TDP1 no CPT 11%, TDP1 cell CPT -2%, IL1B secr inh 23 and HT1080-NT tox 1%.
Screening Cc1[nH][nH]c(=O)c1C(c1c(C)[nH][nH]c1=O)c1cn(C)c2ccccc12 returned HT1080 IDH1KD tx -1%, DT40 TDP1 no CPT inconclusive, TDP1 cell CPT -17% and HT1080-NT tox 0%.
CC(C)CCn1c(=O)c2sccc2n2c(CCCC(=O)NCc3ccc(F)cc3)nnc12 was read as DT40 TDP1 no CPT inconclusive and TDP1 cell CPT 18µM*.
